{"source": "PubChem BioAssay AID584", "about": "(National Center for Advancing Translational Sciences (NCATS), 2007)", "note": "About 65 (0.09%) of roughly 71,000 compounds were called active. For the sample, actives were picked, then their nearest neighbours and some compounds at random. A number with no mark means an inactive call. The call rests on the fitted dose curve; in most records, active means well fitted curve in the direction sought with a large enough effect; inconclusive means small, poorly fitted or top-dose-only effect; inactive means flat fitted curve, though single readings scatter. On the % scale 0 is the no-effect control and ±100 the full control effect."}
{"target": "Beta-lactamase (Escherichia coli (strain K12)) (UniProt P00811)", "sequence (P00811 whole entry, looked up)": "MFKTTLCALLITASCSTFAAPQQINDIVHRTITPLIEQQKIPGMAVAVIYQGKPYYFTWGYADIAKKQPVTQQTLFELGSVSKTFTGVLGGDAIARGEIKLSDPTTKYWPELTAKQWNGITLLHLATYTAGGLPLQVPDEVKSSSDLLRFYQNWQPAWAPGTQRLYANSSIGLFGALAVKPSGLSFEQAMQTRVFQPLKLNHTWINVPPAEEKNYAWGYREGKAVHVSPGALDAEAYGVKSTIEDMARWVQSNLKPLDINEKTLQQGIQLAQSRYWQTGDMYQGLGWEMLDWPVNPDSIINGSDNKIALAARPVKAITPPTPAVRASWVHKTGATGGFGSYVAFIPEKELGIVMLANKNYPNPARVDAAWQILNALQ", "test": "Promiscuous and Specific Inhibitors of AmpC Beta-Lactamase (assay with detergent)", "settings": "purified AmpC, nitrocefin hydrolysis with detergent; series mostly up to 28.7 µM", "method": "NIH Molecular Libraries Screening Centers Network [MLSCN]\nNIH Chemical Genomics Center [NCGC]\nPI Name: Shoichet, Brian K.\nThis aggregation profiling approach exploits the sensitivity of aggregate formation to detergent. Inhibition of b-lactamase is measured in the presence and absence of 0.01% Triton X-100. This particular assay had the prescence of 0.01% Triton X-100. See Pubchem assay \"Promiscuous and Specific Inhibitors of AmpC Beta-Lactamase (assay without detergent)\" for related screen. Compounds that inhibit only in the absence of detergent are considered likely promiscuous aggregators.\nA screen of 1,030 compounds was performed in Brian Shoichet's lab in 96-well format. AmpC activity was measured by following the absorbance at 480 nm. Nitrocefin is a chromogenic substrate: while nitrocefin is yellow (lmax 390 nm), the product of its hydrolysis is red (lmax 486 nm, 17,000 M-1). AmpC beta lactamase was provided by Brian Shoichet and Brian Feng, UCSF.\nNCGC Assay Protocol Summary:\n20 mM phosphate buffer, pH 7.0\nTriton X-100: No Detergent screen: 0.0001%, Detergent screen: 0.01%.\nBuffer in columns 3 and 4 as negative control (no enzyme).\n5.3 nM AmpC in columns 1, 2, 5-48. Titration of UCSF compound 9 control (from 10 mM, then 1:2) pin-transferred to column 2. Column 1 is neutral (100% activity).\nSix uL of reagents were dispensed to 1536-well Greiner black clear bottom plates. Compounds and controls (23 nL) were transferred via Kalypsys PinTool. The plates were incubated for 15 min at room temperature, and then 2 uL of 800 uM solution of nitrocefin was added to start the reaction. The plates were immediately transferred to and read every 20 seconds for 4 min on ViewLux (Perkin-Elmer) High-throughput CCD imager using 480 nm absorbance protocol. During dispense, reagent bottles were kept submerged into 4 deg C water bath.\nKeywords: NIH Roadmap, MLSCN, MLI, MLSMR, qHTS, NCGC, AmpC Beta-Lactamase, Aggregation"}
{"smiles": "Cc1cc(N2C(=O)c3ccc(C(=O)NCc4ccccc4)cc3C2=O)no1", "activity change, negative = inhibition": "inactive"}
{"smiles": "Cc1ccc(C)n1-c1ccncc1", "activity change, negative = inhibition": "inactive"}
{"smiles": "O=C(O)C(=O)Cc1ccc2c(c1)OCO2", "activity change, negative = inhibition": "-2% [at 5.75 µM]"}
{"smiles": "CC(C)CSC[C@@H]1O[C@H](n2cnc3c(N)nccc32)[C@H](O)[C@@H]1O", "activity change, negative = inhibition": "-4% [at 5.75 µM]"}
{"smiles": "O=C(CSc1nnc(-c2ccco2)o1)NCC(=O)c1ccccc1", "activity change, negative = inhibition": "inactive"}
{"smiles": "CCn1c(CSc2ncccn2)nnc1SCC(=O)N1c2ccccc2CC1C", "note": "(configuration not stated)", "activity change, negative = inhibition": "inactive"}
{"smiles": "CCCCCCn1c(CN2CCCC(C)C2)nc2c1c(=O)n(C)c(=O)n2C", "note": "(configuration not stated)", "activity change, negative = inhibition": "inactive"}
{"smiles": "COc1cccc(NC(=O)c2ccccc2SC)c1", "activity change, negative = inhibition": "inactive"}
{"smiles": "CCON=C1C(C)(C)C(C)(C)C(C)(C)C1(C)C", "activity change, negative = inhibition": "-1.9% [at 5.75 µM]"}
{"smiles": "O=C(O)Cc1ccc(-c2ccccc2)cc1", "activity change, negative = inhibition": "inactive"}
{"smiles": "COc1ccccc1CNc1ncnc2ccc(-c3c(C)noc3C)cc12", "activity change, negative = inhibition": "inactive"}
{"smiles": "C#CCN1C(=O)C(O)(CC(=O)c2cc(OC)ccc2OC)c2ccccc21", "note": "(configuration not stated)", "activity change, negative = inhibition": "inactive"}
{"smiles": "CC(=O)N1[C@H](C)C=C[C@]1(Cc1ccccc1)C(=O)NCc1ccccn1", "activity change, negative = inhibition": "inactive"}
{"smiles": "NC(=NC(=O)c1ccccc1)C1=C(O)CCC1=O", "activity change, negative = inhibition": "inactive"}
{"smiles": "c1ccc2nc(C3=NCCN3)cnc2c1", "activity change, negative = inhibition": "inactive"}
{"smiles": "COc1ccc(C)cc1NC(=O)CSc1nc(SC)ns1", "activity change, negative = inhibition": "inactive"}
{"smiles": "O=C(NCc1ccccn1)Nc1ccc(F)cc1", "activity change, negative = inhibition": "inactive"}
{"smiles": "CCNC(=O)N1CCNC(=O)C1CC(=O)Nc1ccc(C(=O)OCC)cc1", "note": "(configuration not stated)", "activity change, negative = inhibition": "inactive"}
{"smiles": "CC(=O)N1CCc2cc(S(=O)(=O)Nc3ccccc3N3CCN(C)CC3)ccc21", "activity change, negative = inhibition": "inactive"}
{"smiles": "COc1ccc(S(=O)(=O)N2CCC(C(=O)N3CCc4ccccc4C3)CC2)cc1OC", "activity change, negative = inhibition": "inactive"}
{"smiles": "CCOC(=O)C1CCN(C(=O)C2CCN(S(=O)(=O)N3CCCC3)CC2)CC1", "activity change, negative = inhibition": "inactive"}
{"smiles": "O=C(c1ccco1)N1CCC[C@@]2(CCN(Cc3nccs3)C2)C1", "activity change, negative = inhibition": "inactive"}
{"smiles": "Cc1ccn2cc(-c3nonc3C)cc2c1", "activity change, negative = inhibition": "inactive"}
{"smiles": "COc1ccccc1CN1CC2(CCN(S(=O)(=O)c3ccccc3)CC2)C1", "activity change, negative = inhibition": "inactive"}
{"smiles": "CCOC(=O)c1sc(=S)n2c1[nH]c(=O)c1ccc(C(=O)OC)cc12", "activity change, negative = inhibition": "inactive"}
{"smiles": "CCOC(=O)c1cccc(NC(=O)CN(c2ccc(C)cc2)S(=O)(=O)c2c(C)noc2C)c1", "activity change, negative = inhibition": "inactive"}
{"smiles": "Nc1scc(-c2ccncc2)c1Cl", "activity change, negative = inhibition": "inactive"}
